Experimental data from PubChem BioAssay (EPA / NIEHS).
Records with an inconclusive call do not appear. The source made the active and inactive calls. Rule for the calls: active = hit-call score of the fitted dose curve at least 0.9, where 1 is the maximum; inconclusive = response in the unintended direction; inactive = score below 0.9.

What was measured:
[1] = molecular target: bovine Estrogen Receptor (ER), ESR1 (gene 407238) (UniProt P49884); assay: NVS_NR_bER: NovaScreen (NVS) Nuclear Receptor Binding Assay for bovine Estrogen Receptor (ER) (AID 2283345);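 note: actives lower the bound radioligand count which means they displace the ER ligand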
Method in brief: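 Displacement of a radioligand from estrogen receptor in bovine uterine membrane preparations; scintillation signal taken at 18 hours, DMSO as baseline. Single-concentration duplicates (25 uM) preceded concentration-response follow-up of actives.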

[2] = molecular target: Estrogen receptor (Homo sapiens) (UniProt P03372); assay: OT_ER_ERaERa_1440: Odyssey Thera (OT) 24-hour HEK293T Protein-Complementation Assay for Estrogen Receptor-alpha/-alpha Homodimer (AID 2283349);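 note: hits raise fluorescence above DMSO for agonists and antagonists alike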
Method in brief: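 HEK293T, stable ERα LBD (aa 310-547) homodimer PCA; 24 h compound exposure; mean fluorescence intensity (nuclear for agonists, nuclear plus cytoplasmic for antagonists) vs vehicle; positive fitting direction, DMSO baseline.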

[3] = molecular target: Estrogen receptor (Homo sapiens) (UniProt P03372); assay: OT_ER_ERaERa_0480: Odyssey Thera (OT) 8-hour HEK293T Protein-Complementation Assay for Estrogen Receptor-alpha/-alpha Homodimer (AID 2283351);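 note: rise in fluorescence from reassembled reporter fragments on ERα LBD homodimer in nucleus or whole cell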
Method in brief: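 HEK293T cells stably expressing a PCA pair of ER alpha LBD (residues 310-547) were dosed for 8 hours. The gain in fluorescence intensity, nuclear for agonists and whole-cell for antagonists, was measured by laser scanning cytometry against DMSO vehicle.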

[4] = molecular target: T1, Estrogen receptor (Homo sapiens) + Estrogen receptor beta (Homo sapiens) (UniProt P03372+Q92731); assay: OT_ER_ERaERb_0480: Odyssey Thera (OT) 8-hour HEK293T Protein-Complementation Assay for Estrogen Receptor-alpha/-beta Heterodimer (AID 2283352)
Method in brief: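 Fluorescence increase from reconstituted reporter fragments, quantified by laser scanning cytometer, reflects ER-alpha/ER-beta heterodimer formation in human HEK293T cells. Exposure 8 h; positive-direction fitting against DMSO vehicle.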

[5] = molecular target: T1, Estrogen receptor (Homo sapiens) + Estrogen receptor beta (Homo sapiens); assay: OT_ER_ERaERb_1440: Odyssey Thera (OT) 24-hour HEK293T Protein-Complementation Assay for Estrogen Receptor-alpha/-beta Homodimer (AID 2283356);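 note: heteromer of ER alpha and ER beta binding domains; hits raise reporter fluorescence and both agonists and antagonists give an increase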
Method in brief: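 Fragment complementation between ER alpha (310-547) and ER beta (263-489) ligand-binding domains in HEK293T cells; signal read 24 h post-dosing by laser scanning cytometer. Gain of fluorescence relative to DMSO fitted.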

[6] = molecular target: Estrogen receptor beta (Homo sapiens) (UniProt Q92731); assay: OT_ER_ERbERb_0480: Odyssey Thera (OT) 8-hour HEK293T Protein-Complementation Assay for Estrogen Receptor-beta/-beta Homodimer (AID 2283357);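 note: active means signal gain over DMSO baseline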
Method in brief: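 ER-beta LBD homodimer PCA stably expressed in HEK293T; 8 h compound exposure, then formaldehyde fixation and Draq5 staining. Gain in nuclear/cytoplasmic fluorescence intensity versus DMSO vehicle, read on laser scanning cytometer.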

[7] = molecular target: chimpanzee Androgen Receptor (AR), AR (gene 747460) (UniProt O97775); assay: NVS_NR_cAR: NovaScreen (NVS) Nuclear Receptor Binding Assay for chimpanzee Androgen Receptor (AR) (AID 2283346);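 note: radioligand displacement from AR measured by scintillation counting in a cell-free assay; a loss of bound radioligand signal versus DMSO counts as binding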
Method in brief: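 Cell-free competition binding with insect-cell (Sf9/Sf21) extracted chimpanzee AR; scintillation signal from lysate at 72 h. Screened in duplicate at 25 uM, then concentration-response for actives; fitting relative to DMSO.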

[8] = molecular target: Estrogen receptor (Homo sapiens) (UniProt P03372); assay: NVS_NR_hER: NovaScreen (NVS) Nuclear Receptor Binding Assay for human Estrogen Receptor (ER) (AID 2283348)
Method in brief: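 Cell-free MCF7-derived ER preparation, specific radioligand displaced by test compound, read by scintillation counting 18 h post-dosing. Duplicate single-point 25 uM screen, then concentration-response confirmation; DMSO baseline.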

[9] = molecular target: Androgen Receptor/SRC-1 Co-activator, AR (gene 367) (UniProt P10275); assay: OT_AR_ARSRC1_0960: Odyssey Thera (OT) 16-hour HEK293T Protein-Complementation Assay for Androgen Receptor/SRC-1 Co-activator (AID 2283353);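 note: actives raise the signal above DMSO so potency reflects increased AR and SRC-1 complex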
Method in brief: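 Endpoint is gain-of-signal N/C fluorescence ratio in the 488 nm channel versus DMSO, from at least 400 cells per image, measured 16 h post-dosing. Cells: HEK293T stably carrying split-Venus AR/SRC-1 complementation constructs.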

[10] = molecular target: Androgen Receptor/SRC-1 Co-activator, AR (gene 367) (UniProt P10275); assay: OT_AR_ARSRC1_0480: Odyssey Thera (OT) 8-hour HEK293T Protein-Complementation Assay for Androgen Receptor/SRC-1 Co-activator (AID 2283354);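 note: hits raise the complementation signal above DMSO so AC50 marks enhancers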
Method in brief: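 Reconstituted split-Venus YFP signal from AR–SRC-1 interaction, read by imaging 8 h post-dose in stable HEK293T lines. The 488 nm nucleus-to-cytoplasm ratio (≥400 cells/image) was fitted upward against DMSO.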

[11] = molecular target: human Peroxisome Proliferator-activated Receptor alpha (PPARa), PPARA (gene 5465) (UniProt Q07869); assay: NVS_NR_hPPARa: NovaScreen (NVS) Nuclear Receptor Binding Assay for human Peroxisome Proliferator-activated Receptor alpha (PPARa) (AID 2283359);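 note: activity means loss of TR-FRET signal versus DMSO baseline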
Method in brief: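 Loss of TR-FRET binding signal relative to DMSO was measured 1 h after chemical addition to extracted receptor protein. Chemicals were first tested in duplicate at 25 uM, and actives were followed up in concentration series.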

[12] = molecular target: Retinoic acid receptor alpha (Homo sapiens) (UniProt P10276); assay: NVS_NR_hRAR_Antagonist: NovaScreen (NVS) Nuclear Receptor Binding Assay for human Retinoic Acid Alpha Receptor Antagonism (RAR) (AID 2283358)
Method in brief: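 RARalpha antagonism was read by TR-FRET as loss of binding signal versus DMSO, 2 h after chemical addition, in a biochemical format. Single-concentration duplicates (25 uM) were run first, and actives were retested in concentration series.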

Measured: AC50

Chain of Estrogen receptor beta (Homo sapiens) (Q92731 whole entry, looked up, the tested form may be a part): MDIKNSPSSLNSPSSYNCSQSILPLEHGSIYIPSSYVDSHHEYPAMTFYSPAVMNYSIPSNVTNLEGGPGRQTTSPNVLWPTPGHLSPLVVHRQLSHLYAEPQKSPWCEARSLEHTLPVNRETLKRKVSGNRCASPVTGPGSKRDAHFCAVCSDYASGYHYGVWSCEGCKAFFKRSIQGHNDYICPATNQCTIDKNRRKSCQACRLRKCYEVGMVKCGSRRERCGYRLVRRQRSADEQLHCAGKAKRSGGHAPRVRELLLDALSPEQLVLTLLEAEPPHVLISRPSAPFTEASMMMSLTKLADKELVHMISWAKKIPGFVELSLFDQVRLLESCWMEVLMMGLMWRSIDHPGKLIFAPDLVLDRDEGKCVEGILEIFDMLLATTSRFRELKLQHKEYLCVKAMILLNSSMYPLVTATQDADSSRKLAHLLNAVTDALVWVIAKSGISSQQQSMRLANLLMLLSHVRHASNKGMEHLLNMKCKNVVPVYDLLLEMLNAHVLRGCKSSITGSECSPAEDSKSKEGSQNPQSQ
Chain of human Peroxisome Proliferator-activated Receptor alpha (PPARa), PPARA (gene 5465) (Q07869 whole entry, looked up): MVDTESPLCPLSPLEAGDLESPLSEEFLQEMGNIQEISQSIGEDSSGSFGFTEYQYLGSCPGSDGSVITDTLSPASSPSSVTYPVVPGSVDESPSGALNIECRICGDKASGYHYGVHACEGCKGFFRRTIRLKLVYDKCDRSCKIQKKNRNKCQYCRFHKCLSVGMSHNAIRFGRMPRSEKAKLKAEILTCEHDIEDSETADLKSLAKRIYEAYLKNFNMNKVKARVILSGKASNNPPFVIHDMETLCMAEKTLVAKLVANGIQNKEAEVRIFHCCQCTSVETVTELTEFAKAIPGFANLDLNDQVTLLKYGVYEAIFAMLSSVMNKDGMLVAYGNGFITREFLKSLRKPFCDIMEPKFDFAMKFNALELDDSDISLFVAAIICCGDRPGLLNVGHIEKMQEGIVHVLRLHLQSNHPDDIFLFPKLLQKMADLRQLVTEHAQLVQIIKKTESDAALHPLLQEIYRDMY
Chain of Androgen Receptor/SRC-1 Co-activator, AR (gene 367) (P10275 whole entry, looked up): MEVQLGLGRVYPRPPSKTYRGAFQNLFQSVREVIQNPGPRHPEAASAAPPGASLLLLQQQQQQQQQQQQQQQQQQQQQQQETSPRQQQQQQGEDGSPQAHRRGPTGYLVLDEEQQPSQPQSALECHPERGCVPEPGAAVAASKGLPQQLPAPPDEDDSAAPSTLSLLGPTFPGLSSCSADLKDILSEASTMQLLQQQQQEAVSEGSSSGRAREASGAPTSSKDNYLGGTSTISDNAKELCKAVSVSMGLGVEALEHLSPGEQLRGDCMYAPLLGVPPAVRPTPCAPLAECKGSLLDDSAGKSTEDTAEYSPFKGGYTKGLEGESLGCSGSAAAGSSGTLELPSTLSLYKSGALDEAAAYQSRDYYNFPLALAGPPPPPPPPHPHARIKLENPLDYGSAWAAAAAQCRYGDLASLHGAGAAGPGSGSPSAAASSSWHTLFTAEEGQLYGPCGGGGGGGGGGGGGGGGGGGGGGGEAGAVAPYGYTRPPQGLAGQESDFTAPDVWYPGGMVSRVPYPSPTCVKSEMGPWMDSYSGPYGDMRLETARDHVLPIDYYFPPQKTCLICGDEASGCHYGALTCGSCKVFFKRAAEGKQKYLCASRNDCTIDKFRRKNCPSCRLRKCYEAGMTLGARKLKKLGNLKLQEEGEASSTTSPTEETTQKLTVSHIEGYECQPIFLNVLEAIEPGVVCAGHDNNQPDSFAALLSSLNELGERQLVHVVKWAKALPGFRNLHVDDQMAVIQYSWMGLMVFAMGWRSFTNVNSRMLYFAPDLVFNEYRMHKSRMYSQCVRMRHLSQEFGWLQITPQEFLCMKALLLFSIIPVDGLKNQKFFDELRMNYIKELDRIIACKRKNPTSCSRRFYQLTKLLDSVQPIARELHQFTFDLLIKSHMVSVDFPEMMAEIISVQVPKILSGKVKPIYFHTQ
Chain of bovine Estrogen Receptor (ER), ESR1 (gene 407238) (P49884 whole entry, looked up): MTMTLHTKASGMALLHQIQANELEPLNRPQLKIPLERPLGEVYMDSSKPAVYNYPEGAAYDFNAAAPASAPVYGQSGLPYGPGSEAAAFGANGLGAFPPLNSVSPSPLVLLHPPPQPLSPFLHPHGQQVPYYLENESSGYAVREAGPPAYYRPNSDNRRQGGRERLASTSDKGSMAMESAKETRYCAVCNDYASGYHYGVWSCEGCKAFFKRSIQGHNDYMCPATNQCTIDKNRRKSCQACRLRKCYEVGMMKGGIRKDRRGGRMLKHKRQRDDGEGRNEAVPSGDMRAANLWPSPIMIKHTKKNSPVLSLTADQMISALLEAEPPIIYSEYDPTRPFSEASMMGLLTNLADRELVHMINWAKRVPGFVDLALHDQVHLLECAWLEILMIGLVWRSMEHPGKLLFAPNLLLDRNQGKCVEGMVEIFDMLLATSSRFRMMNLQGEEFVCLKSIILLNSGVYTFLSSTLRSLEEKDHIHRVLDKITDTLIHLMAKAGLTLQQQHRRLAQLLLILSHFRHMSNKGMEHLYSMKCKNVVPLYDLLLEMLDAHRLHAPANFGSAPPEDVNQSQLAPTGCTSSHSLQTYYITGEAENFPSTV
Chain of chimpanzee Androgen Receptor (AR), AR (gene 747460) (O97775 whole entry, looked up): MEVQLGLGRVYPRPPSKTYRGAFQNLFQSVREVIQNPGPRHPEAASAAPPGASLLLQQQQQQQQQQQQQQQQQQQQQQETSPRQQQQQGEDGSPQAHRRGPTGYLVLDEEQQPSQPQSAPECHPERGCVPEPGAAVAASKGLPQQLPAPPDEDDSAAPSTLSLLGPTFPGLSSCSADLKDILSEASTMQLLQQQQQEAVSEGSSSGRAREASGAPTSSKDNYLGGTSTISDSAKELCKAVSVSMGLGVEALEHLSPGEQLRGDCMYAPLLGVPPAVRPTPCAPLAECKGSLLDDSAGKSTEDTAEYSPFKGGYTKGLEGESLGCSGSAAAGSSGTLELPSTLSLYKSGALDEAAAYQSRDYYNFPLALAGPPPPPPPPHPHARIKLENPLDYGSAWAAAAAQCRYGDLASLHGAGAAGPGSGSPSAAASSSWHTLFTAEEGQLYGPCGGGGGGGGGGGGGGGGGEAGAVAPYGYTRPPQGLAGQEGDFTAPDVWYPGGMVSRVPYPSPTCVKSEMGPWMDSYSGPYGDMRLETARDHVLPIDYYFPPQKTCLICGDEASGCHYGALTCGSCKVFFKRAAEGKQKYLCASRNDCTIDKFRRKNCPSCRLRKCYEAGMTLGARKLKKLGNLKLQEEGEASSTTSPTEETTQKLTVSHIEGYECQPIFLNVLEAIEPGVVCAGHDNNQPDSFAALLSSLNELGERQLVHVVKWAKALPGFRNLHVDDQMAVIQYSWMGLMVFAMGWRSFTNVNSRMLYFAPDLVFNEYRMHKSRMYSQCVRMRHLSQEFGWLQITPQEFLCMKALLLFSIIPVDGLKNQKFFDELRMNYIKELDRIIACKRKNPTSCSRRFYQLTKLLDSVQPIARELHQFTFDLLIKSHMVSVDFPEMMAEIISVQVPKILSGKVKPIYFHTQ
T1 sequence (P03372 whole entry, looked up, the tested form may be a part): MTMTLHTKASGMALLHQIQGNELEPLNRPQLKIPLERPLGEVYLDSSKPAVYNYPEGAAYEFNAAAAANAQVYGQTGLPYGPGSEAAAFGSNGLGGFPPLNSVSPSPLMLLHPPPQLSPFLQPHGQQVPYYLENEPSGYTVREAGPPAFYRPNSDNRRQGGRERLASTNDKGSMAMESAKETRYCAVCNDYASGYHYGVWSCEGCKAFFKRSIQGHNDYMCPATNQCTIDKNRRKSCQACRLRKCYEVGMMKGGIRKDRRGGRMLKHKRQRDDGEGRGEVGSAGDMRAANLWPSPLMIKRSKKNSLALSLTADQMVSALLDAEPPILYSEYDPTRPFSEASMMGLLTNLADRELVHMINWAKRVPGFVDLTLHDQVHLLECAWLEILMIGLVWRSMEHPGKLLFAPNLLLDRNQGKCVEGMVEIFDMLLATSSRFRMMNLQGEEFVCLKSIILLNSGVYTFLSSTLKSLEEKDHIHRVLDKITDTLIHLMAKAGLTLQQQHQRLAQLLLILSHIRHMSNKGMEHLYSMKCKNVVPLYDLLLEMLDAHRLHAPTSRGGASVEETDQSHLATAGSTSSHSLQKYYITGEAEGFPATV
T1 sequence (Q92731 whole entry, looked up, the tested form may be a part): as the sequence (Q92731 whole entry, looked up, the tested form may be a part) above
Chain of Estrogen receptor (Homo sapiens) (P03372 whole entry, looked up, the tested form may be a part): as the sequence (P03372 whole entry, looked up, the tested form may be a part) above
Chain of Retinoic acid receptor alpha (Homo sapiens) (P10276 whole entry, looked up): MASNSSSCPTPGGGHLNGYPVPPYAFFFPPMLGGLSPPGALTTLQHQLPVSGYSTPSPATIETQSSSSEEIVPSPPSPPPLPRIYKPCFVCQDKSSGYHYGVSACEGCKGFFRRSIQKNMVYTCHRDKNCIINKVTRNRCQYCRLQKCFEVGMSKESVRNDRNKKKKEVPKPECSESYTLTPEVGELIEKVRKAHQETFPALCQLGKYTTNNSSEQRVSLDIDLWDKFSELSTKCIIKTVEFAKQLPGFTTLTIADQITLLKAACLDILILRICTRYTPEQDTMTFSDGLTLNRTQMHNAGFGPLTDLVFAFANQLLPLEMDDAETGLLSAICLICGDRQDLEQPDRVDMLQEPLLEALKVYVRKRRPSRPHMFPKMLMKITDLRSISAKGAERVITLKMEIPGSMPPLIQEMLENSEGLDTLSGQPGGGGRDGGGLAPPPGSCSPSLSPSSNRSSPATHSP

CC(C)(C)C1CCC(=O)CC1
active: [1] 25 µM
inactive: [2] | [3] | [4] | [5] | [6]

CCOC(=O)/C=C\C(=O)OCC
inactive: [1]
active: [7] 5 µM

C=CC(=O)OCC(C)OCC(C)OCC(C)OC(=O)C=C (stereo not given)
active: [7] 6.29 µM
inactive: [1] | [8]

CC1(C)CC(O)CC(C)(C)N1[O]
inactive: [7]

C=C1C[C@H]2[C@@H]3C=C(C)C4=CC(=O)CC[C@]4(C)[C@H]3CC[C@]2(C)[C@@]1(OC(C)=O)C(C)=O
active: [7] 0.33 µM | [8] 0.0185 µM | [9] 6.25 µM | [10] 5.8 µM | [5] 16.9 µM
inactive: [1] | [3] | [6]

Oc1ccccc1Cc1ccccc1O
inactive: [8] | [3]
active: [7] 25 µM | [4] 23.4 µM | [5] 53.4 µM | [6] 31.6 µM

CC(C)c1ccc(O)c(C(C)C)c1
inactive: [1] | [8] | [3] | [4] | [5] | [6]

Oc1ccc(-c2ccccc2)c(Cl)c1
inactive: [1] | [8] | [2] | [6] | [11]
active: [7] 14.1 µM | [3] 12.2 µM | [4] 12.2 µM | [9] 40 µM | [10] 31.5 µM | [5] 15.9 µM

CCCCCCCCCCCCc1ccc(O)cc1
active: [1] 10.7 µM | [8] 11 µM | [3] 2.48 µM | [4] 1.86 µM | [5] 1.14 µM | [6] 0.853 µM

COc1ccc(-c2coc3cc(O)cc(O)c3c2=O)cc1
active: [1] 14.6 µM | [8] 0.642 µM | [3] 12.3 µM | [4] 2.91 µM | [5] 5.37 µM | [6] 2.05 µM

O=C(O)C1CCC(C(=O)O)CC1 (stereo not given)
inactive: [1] | [2] | [3] | [5] | [6]

CC(C)=CCCC(C)=CC#N
inactive: [1] | [8] | [2] | [3]

CC(=O)OC(C)c1ccccc1 (stereo not given)
inactive: [7] | [3] | [4] | [5] | [6]

C[Si](C)(C)N[Si](C)(C)C
inactive: [1] | [8] | [2] | [3] | [5] | [6]

CCCCCCCCCC[N+](C)(CCCCCCCCCC)CCC[Si](OC)(OC)OC
inactive: [1] | [8] | [3] | [12]
active: [5] 11.8 µM | [11] 8.29 µM

O=S(=O)(O)c1ccc(Nc2nc(Nc3ccc(C=Cc4ccc(Nc5nc(Nc6ccc(S(=O)(=O)O)cc6)nc(N(CCO)CCO)n5)cc4S(=O)(=O)O)c(S(=O)(=O)O)c3)nc(N(CCO)CCO)n2)cc1
inactive: [1] | [8]

CC(=O)OCc1ccccc1
not listed: [2] | [7] | [11] | [12]
inactive: all other assays above

CC(C)(C)NC(=O)[C@H]1CC[C@H]2[C@@H]3CC[C@H]4NC(=O)C=C[C@]4(C)[C@H]3CC[C@]12C
active: [2] 75 µM
inactive: [1] | [7] | [3]

N#Cc1ccc(C2CCCc3cncn32)cc1 (stereo not given)
inactive: [1] | [3]
active: [8] 4.33 µM

CCCCCC[C@@H](O)C/C=C\CCCCCCCC(=O)OCC(O)CO (stereo not given in full)
active: [11] 15.5 µM
inactive: [7] | [2] | [3] | [9]

O=C(Nc1ccccc1)c1cc(Cl)ccc1O
active: [5] 31 µM
inactive: [1] | [8] | [3] | [6]

C=C[Si](OCCOC)(OCCOC)OCCOC
inactive: [1] | [7] | [2] | [3]

C=CC(=O)OCCCCCCOC(=O)C=C
inactive: [1] | [8]

c1ccc(Nc2cccc3ccccc23)cc1
active: [2] 63.1 µM | [3] 35.2 µM | [4] 24.8 µM | [5] 47.1 µM | [6] 29.1 µM
inactive: [1] | [8]

C=CCCCCCCCCC=O
inactive: [1]

CCCCc1ccc(Cl)cc1
inactive: [2] | [3] | [4] | [5] | [6]

CCCCCCOc1ccc(N)cc1
inactive: [3]
active: [2] 23.9 µM

C[Si]1(C)O[Si](C)(C)O[Si](C)(C)O[Si](C)(C)O[Si](C)(C)O1
inactive: [3]
active: [2] 50 µM

CCCCCCCCCCCC(=O)N(C)CC(=O)O
inactive: [8] | [2] | [3] | [5] | [6]

O=C(O)/C=C/c1ccccc1
inactive: [3]
active: [2] 34.2 µM

O=C(Oc1ccccc1)c1ccccc1O
inactive: [2] | [3]

CCCCC(CC)COS(=O)(=O)O (stereo not given)
inactive: [2] | [3] | [4] | [5]

CCCCOCCOC(=O)COc1ccc(Cl)cc1Cl
inactive: [2] | [3] | [4] | [5]

CN(C)Cc1cc(CN(C)C)c(O)c(CN(C)C)c1
inactive: [8] | [3] | [9] | [10]

CCN1CN(CC)CN(CC)C1
inactive: [7] | [3] | [5] | [6]

CC(=O)/C=C/C1C(C)=CCCC1(C)C (stereo not given)
inactive: [2] | [3]

CN(C)c1ccc2nc3ccc(=[N+](C)C)cc-3sc2c1
active: [7] 11.2 µM | [3] 50 µM | [4] 76.6 µM | [5] 12 µM | [6] 70.8 µM

CCCCCCC=O
inactive: [2] | [3]
